Compound activity as filed in PubChem.
ADAM10 inh = human ADAM10 inhibitors, primary screen, biochemical, QFRET, HTS; AID 720582, 2013; hit rate 0.62% among 370,000; recombinant ADAM10, EDANS/DABCYL FRET peptide cleavage, 3 h; Disintegrin and metalloproteinase domain-containing protein 10 (Homo sapiens), O14672; inhibition, % at 7 µM;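 active = inhibition above a per-campaign cutoff equal to the mean of compounds falling between control-based bounds plus 3 SD, cut at about 20% in these data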;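 note: 0% = DMSO wells while the 100% control is not disclosed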
APOBEC3A inh = APOBEC3A ssDNA deaminase inhibitors, primary screen, selectivity assay for APOBEC3G inhibitor project, biochemical, FAM/TAMRA oligo cleavage fluorescence | hit rate 0.41% among 330,000 | inhibition, % at 20 µM | recombinant A3A, FAM/TAMRA ssDNA deamination fluorescence;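 active = at least 40% inhibition at 20 µM here, with at most 30% in a related deaminase screen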;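 note: plate controls were A3A with DMSO for no effect and wells lacking A3A enzyme for full effect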
Target sequence (P31941 whole entry, looked up): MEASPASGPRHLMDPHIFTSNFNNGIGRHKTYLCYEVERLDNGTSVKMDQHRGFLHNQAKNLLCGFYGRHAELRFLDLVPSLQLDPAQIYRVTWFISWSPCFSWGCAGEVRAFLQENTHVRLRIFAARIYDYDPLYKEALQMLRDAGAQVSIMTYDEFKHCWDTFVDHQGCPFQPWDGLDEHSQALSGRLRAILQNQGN
ADAM17 inh = ADAM17 inhibitors, primary screen, biochemical, QFRET; Disintegrin and metalloproteinase domain-containing protein 17 (Homo sapiens), P78536; recombinant ADAM17, EDANS/DABCYL FRET peptide cleavage; inhibition, % at 6.95 µM; hit rate 0.83% among 370,000; AID 720648, 2013;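 active = inhibition above the mean of compounds lying between control limits plus 3 SD, set per campaign, cut at about 8.5% in these data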;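 note: 0% = DMSO-only wells as the low control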
NRP1-CendR mod = modulators of CendR peptide binding to NRP-1, primary screen, biochemical, fluorescence polarization, uHTS; hit rate 0.85% among 360,000; Neuropilin-1 (Homo sapiens), O14786; FAM-RPARPAR peptide binding to NRP-1; inhibition, % at 25 µM; AID 602438, 2012;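 active = inhibition or corrected inhibition above about 18%, plus a signal ratio from 0.5 to 1.5, limit read from the data, passing the limit was not always enough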
A3G deaminase = APOBEC3G DNA deaminase inhibitors, primary screen, biochemical, fluorescence, single-stranded DNA substrate, uHTS | recombinant A3G, ssDNA deamination FAM/TAMRA fluorescence | inhibition, % at 20 µM | hit rate 0.28% among 330,000 | AID 493012, 2011;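 active = inhibition of at least 40% at 20 µM, with no more than 30% in the related APOBEC3A deaminase screen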;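 note: plate controls were DMSO wells with A3G for no effect and wells lacking A3G enzyme for full effect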
Target sequence (Q9HC16 whole entry, looked up): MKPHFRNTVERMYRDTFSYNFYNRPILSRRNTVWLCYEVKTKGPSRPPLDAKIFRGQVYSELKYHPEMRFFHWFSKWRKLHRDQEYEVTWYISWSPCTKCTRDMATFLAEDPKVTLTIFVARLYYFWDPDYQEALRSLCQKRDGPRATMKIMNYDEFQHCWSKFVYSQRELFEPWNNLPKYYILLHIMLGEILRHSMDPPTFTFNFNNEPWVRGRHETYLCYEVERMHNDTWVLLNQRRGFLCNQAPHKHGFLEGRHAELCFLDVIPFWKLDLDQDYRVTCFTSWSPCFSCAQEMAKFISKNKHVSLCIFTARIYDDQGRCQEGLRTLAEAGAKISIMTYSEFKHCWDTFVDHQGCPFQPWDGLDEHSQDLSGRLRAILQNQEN
A3A conf = APOBEC3A deaminase inhibitors, retest, confirmation, selectivity assay for APOBEC3G inhibitor project, biochemical, single concentration, fluorescence readout | shares compounds with APOBEC3A inh | recombinant A3A, ssDNA deaminase UDG fluorescence assay | inhibition, % at 20 µM | hit rate 63% among 1,400 | AID 493151, 2011;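 active = inhibition reaching a set limit, 80% of the first screen's cutoff, at 20 µM in any replicate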;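 note: plate controls were DMSO wells with A3A for no effect and wells lacking A3A enzyme for full effect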
UDG ctr A3A = E. coli UDG inhibitors, confirmation, counter-screen for APOBEC3A inhibitor project, biochemical, single concentration, fluorescence, FAM/TAMRA oligo; UDG counterscreen, FAM/TAMRA uracil oligo fluorescence; AID 504714, 2011; 1,000 tested, under 10 active; shares compounds with APOBEC3A inh; inhibition, % at 20 µM; call rule not given here
Active calls of the source: *; · = no result shown. Compounds with a hit are over-represented: about 2.4% of the library has one in this group of screens.

SMILES	ADAM10 inh	APOBEC3A inh	ADAM17 inh	NRP1-CendR mod	A3G deaminase	A3A conf	UDG ctr A3A
COc1cc(/C=C/c2cc[n+](C)cc2)ccc1OCC(=O)Nc1ccccc1	-42	66*	-16	-9	8	79*	3
CS(=O)(=O)c1nc(-c2ccc(Br)cc2)n[nH]1	2	41*	-3	9	-11	18	0
CCOc1ccc(NC(=O)c2cc3ccccc3cc2O)cc1	-1	63*	-4	8	13	52*	-3
CCn1c(C)[n+](CCOCC[n+]2c(C)n(CC)c3cc(Cl)c(Cl)cc32)c2cc(Cl)c(Cl)cc21	3	78*	0	6	29	88*	-2
CCN1CCN(c2ccc(S(=O)(=O)N3CCCCC3)cc2NC(=O)/C=C/c2ccc([N+](=O)[O-])cc2)CC1	7	40*	4	1	12	18	·
CCC(C)c1ccc(S(=O)(=O)N2CCN(CC(O)COCC3CCCO3)CC2)cc1 (stereo not given)	2	55*	0	16	-9	-11	1
N#C/C(=C\c1c[nH]c2ccccc12)C(=O)NCC1CCCO1 (stereo not given)	6	63*	0	-17	22	64*	2
C=C1CCN(C(C(=O)OC)C(C)C)S(=O)(=O)c2ccccc21 (stereo not given)	6	-3	0	6	-13	·	·
CN(C)S(=O)(=O)c1ccc(C(=O)NCC[N+]2(C)CCCCCC2)o1	-10	93*	-2	0	25	73*	-1
CCn1c(=O)n(CC)c2cc(NC(=O)C(C)c3ccccc3)c(Br)cc21 (stereo not given)	-2	54*	-3	13	24	26	·
CC1=CC(C)(C)[N+](C)(C)c2ccccc21	-1	77*	-1	22	14	72*	-35
CCOc1ccc(-c2cc(C(C)=O)c3n(c2=O)CCC3)cc1	-9	·	-9	·	·	·	·
Cn1c(NC(=O)c2ccccc2)nc(Cc2ccccc2)c1Cc1ccccc1	13	·	8	·	·	·	·
Cc1cccc(Nc2nnc(SCC(=O)Nc3cccc(S(=O)(=O)N4CCCCC4)c3)s2)c1	14	-1	8	-6	-4	·	·
COCCNC(=O)c1cc2ncc(Br)cn2n1	-10	9	-8	-4	-6	·	·
CCN1CCN(S(=O)(=O)c2ccc(Cl)c(C(=O)N(C)C(c3ccccc3)c3ccccc3)c2)CC1	5	57*	0	2	17	64*	-2
COc1ccc(C(C(=O)NC(C)(C)C)N(C(=O)CCC(=O)Nc2cc(C)on2)c2ccc(C)c(C)c2)cc1 (stereo not given)	-3	0	-2	4	-4	·	·
C[C@@H](NC(=O)c1[nH]cnc1C(=O)Nc1ccccc1)c1ccccc1	16	-2	3	9	-9	·	·
COC(=O)CCC(=O)OC1(C)C(=O)C=C2C=C(C3CC3)N(c3ccc(CO)cc3)C=C2C1=O (stereo not given)	·	5	·	·	0	·	·
CCCCc1c(-c2ccccc2OC)ncn1Cc1c(Cl)cccc1Cl	-9	·	-2	·	·	·	·
CCCCN(C(=O)c1ccc([N+](=O)[O-])o1)c1c(N)n(CC(C)C)c(=O)[nH]c1=O	-29	44*	-2	-7	9	9	·
CCN(CC)S(=O)(=O)c1ccc(OC)c(NC(=O)Cc2cccs2)c1	3	43*	-1	2	16	25	·
O=S(=O)(Nc1cccc2cccnc12)c1ccccc1	0	-3	-4	-8	-5	·	·
CCN1C(=NCCc2ccccn2)N[C@@H](c2cccc(F)c2)C(C(=O)OC)=C1C	-2	48*	-7	-3	5	63*	-2
CCc1nc(-c2ccc(C)nc2OC)no1	-1	67*	0	9	19	62*	1
SMILES	ADAM10 inh	APOBEC3A inh	ADAM17 inh	NRP1-CendR mod	A3G deaminase	A3A conf	UDG ctr A3A
NC(=O)C[n+]1cccc2ccccc21	-58	43*	-19	32*	3	59*	1
Cc1ccc(NC(=O)OC2CC3CC2[C@H]2CCCCN2C3)cc1 (stereo not given in full)	-4	·	-4	·	·	·	·
CC(C)Oc1cccc(-c2csc(N3CCC(C(N)=O)CC3)n2)c1	0	·	1	·	·	·	·
Nc1ccc2c(c1)Cc1cc(Cl)c(Cl)cc1-2	-11	·	1	-6	·	·	·
C(=N\Nc1nncc2ccccc12)/c1cccnc1	-13	·	-2	·	·	·	·
COc1ccc2[nH]c(O)c(N=O)c2c1	2	54*	1	-17	26	53*	2
CCN1CCN(c2ccc(S(=O)(=O)N3CCCCC3)cc2NC(=O)/C=C/c2ccc(F)cc2)CC1	3	61*	1	-2	22	64*	0
C[N+]1(CC(=O)OCCCc2ccccc2)CCCC1	13	55*	-3	10	17	81*	-3
C[n+]1ccc(/C=C/c2c[nH]c3ccc(F)cc23)cc1	-13	49*	1	104	12	45*	·
CCc1ccccc1NC(=O)c1cc2ncc(Br)cn2n1	-2	41*	-3	-15	-1	8	-2
Cc1ccc(N(CC(=O)NN=C2CCN(C)CC2)S(=O)(=O)c2ccc(C)cc2)cc1	-2	-3	-1	0	-9	·	·
CC(=O)Nc1ccc(NS(=O)(=O)c2cccc3ccccc23)cc1	0	-7	-1	-1	-7	·	·
CCc1noc(C)c1C(=O)N(CCOC)c1c(N)n(CC(C)C)c(=O)[nH]c1=O	-8	43*	-1	11	6	2	·
CC(=O)OCCC(CC(C)C)NC(=O)[C@H](CC(C)C)NC(=O)OCc1ccccc1 (stereo not given in full)	0	·	-3	·	·	·	·
CCOC(=O)c1sc(NC(=O)CSc2n[nH]c(C)n2)nc1C	3	-3	-1	2	-7	·	·
